Whole data set: some 18,000 sequences, median “TetR repression strength (sort-seq, GFP reporter)” near 0.23, cut for the highest 2% near 0.68. Many of the other results were omitted from the sample, so the highest values are more common in it than they were.

Among the data in a collection of fitness landscapes (doi:10.1038/s41467-024-54723-y) are TetR repression strength values, retold here.

TetR (class B, Tn10), sequence (P04483 whole entry): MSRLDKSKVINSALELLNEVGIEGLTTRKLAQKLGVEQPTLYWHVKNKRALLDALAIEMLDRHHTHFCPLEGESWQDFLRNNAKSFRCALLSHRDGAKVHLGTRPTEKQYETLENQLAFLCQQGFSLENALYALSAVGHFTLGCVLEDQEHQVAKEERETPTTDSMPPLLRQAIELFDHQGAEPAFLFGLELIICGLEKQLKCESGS

In the assay the target is TetR (class B, Tn10) (UniProt P04483). Kind of assay: TetR repression strength (sort-seq, GFP reporter) (relative to tetO2 = 1); higher = stronger repression. The following applies: E. coli. The procedure, abridged:
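E. coli SIG10-MAX carried a low-copy plasmid library with eight randomized operator positions between a constitutive promoter and sfGFP, with TetR constitutively expressed. Cells grew 5 h at 37 °C in LB with 50 µg/mL chloramphenicol, then 10^6 cells were FACS-sorted into 13 fluorescence bins, each Illumina-sequenced. Repression strength is the top bin index plus one minus the read-weighted mean bin, divided by the wild-type operator value. Three independent transformations; variants with ≥30 reads in all replicates and CV ≤0.5 were averaged.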
In turn, TCCCTCTCAGTTATCGAGA yielded a TetR repression strength of 0.603.

As to TCCCTAGCAGTTGTAGAGA, the TetR repression strength amounted to 0.509.

For the sequence TCCCCTAAAGTGCGCGAGA, the TetR repression strength worked out at 0.266.

For TCCCGTCTAGTTAGAGAGA, the TetR repression strength stood at 0.224.

As for TCCCCCGAAGTTAAGGAGA, the TetR repression strength came to 0.155.

TCCCTTAAAGTATTCGAGA displayed a TetR repression strength of 0.311.

With TCCCTATCAGTGGTGGAGA, the TetR repression strength is 0.402.

TCCCTAGTAGTTGTTGAGA had a TetR repression strength of 0.308.

The sequence TCCCGCCGAGTAGGCGAGA had a TetR repression strength of 0.34.

With TCCCGCTCAGTGTTAGAGA, the TetR repression strength worked out at 0.433.

Consider TCCCAGGAAGTCAGGGAGA, for which the TetR repression strength came out at 0.235.

In turn, TCCCGTGCAGTGACCGAGA came in with a TetR repression strength of 0.709.

Turning to TCCCCTCTAGTGTTTGAGA, the TetR repression strength turned out to be 0.945.

Take TCCCGATGAGTGTGGGAGA: the TetR repression strength amounted to 0.221.

In turn, TCCCTGTCAGTTGGAGAGA yielded a TetR repression strength of 0.36.

Sequence TCCCGAGCAGTAACAGAGA displayed a TetR repression strength of 0.752.

With TCCCAACAAGTGGATGAGA, the TetR repression strength was determined as 0.243.

As to TCCCGTTAAGTGCGAGAGA, the TetR repression strength worked out at 0.109.

TCCCGCATAGTAGGTGAGA came in with a TetR repression strength of 0.317.

Sequence TCCCTATCAGTGACCGAGA showed a TetR repression strength of 0.944.

The sequence TCCCTATCAGTCACCGAGA registered a TetR repression strength of 0.789.

TCCCTATGAGTAAAAGAGA yielded a TetR repression strength of 0.24.

Turning to TCCCTGTCAGTCGGGGAGA, the TetR repression strength is 0.154.

For TCCCCGAAAGTCATAGAGA, the TetR repression strength turned out to be 0.452.

For TCCCTCGTAGTGTTTGAGA, the TetR repression strength was 0.362.

The sequence TCCCCATCAGTGCTGGAGA yielded a TetR repression strength of 0.157.

As to TCCCGAGCAGTTATAGAGA, the TetR repression strength was 0.686.

With TCCCTTTCAGTTTGGGAGA, the TetR repression strength worked out at 0.925.

On to TCCCTTGCAGTGTACGAGA, for which the TetR repression strength turned out to be 0.204.

The sequence TCCCTTAGAGTCCTGGAGA came in with a TetR repression strength of 0.0777.

For the sequence TCCCCGAAAGTGGTTGAGA, the TetR repression strength is 0.272.

TCCCCTTGAGTGGACGAGA registered a TetR repression strength of 0.325.

As for TCCCAGCAAGTGAGTGAGA, the TetR repression strength was found to be 0.201.

TCCCAATCAGTGAGTGAGA had a TetR repression strength of 0.701.

As for TCCCGGGCAGTAGGCGAGA, the TetR repression strength is 1.05.

Turning to TCCCCCGGAGTGGTTGAGA, the TetR repression strength stood at 0.192.

As for TCCCTATGAGTTATAGAGA, the TetR repression strength was determined as 0.439.

With TCCCATTCAGTATCGGAGA, the TetR repression strength turned out to be 0.159.

TCCCGTTAAGTGCCTGAGA gave a TetR repression strength of 0.419.

The sequence TCCCTGAAAGTCTACGAGA yielded a TetR repression strength of 0.815.

TCCCACGGAGTGGTGGAGA registered a TetR repression strength of 0.11.

Sequence TCCCAGGTAGTAATAGAGA came in with a TetR repression strength of 0.443.

TCCCATGGAGTTGGTGAGA: the TetR repression strength came out at 0.227.

The sequence TCCCTCTCAGTTATAGAGA gave a TetR repression strength of 0.716.

For TCCCTTCAAGTGCGGGAGA, the TetR repression strength worked out at 0.0975.

Turning to TCCCGAGCAGTATCGGAGA, the TetR repression strength stood at 0.138.

TCCCGGAAAGTGACCGAGA came in with a TetR repression strength of 0.203.

In turn, TCCCAGGGAGTGCCGGAGA had a TetR repression strength of 0.19.

TCCCCACGAGTTCAGGAGA displayed a TetR repression strength of 0.271.

As to TCCCCGGTAGTTTGAGAGA, the TetR repression strength worked out at 0.302.

The sequence TCCCTAGAAGTTATGGAGA gave a TetR repression strength of 0.315.

Sequence TCCCAATCAGTCCGCGAGA returned a TetR repression strength of 0.295.

Consider TCCCGTGCAGTGCCCGAGA, for which the TetR repression strength came to 0.361.

As for TCCCTCATAGTGCTCGAGA, the TetR repression strength stood at 0.581.

On to TCCCCAACAGTCTTGGAGA, for which the TetR repression strength is 0.692.

Sequence TCCCAAGTAGTCAATGAGA returned a TetR repression strength of 0.663.

In turn, TCCCGGCCAGTTGTTGAGA came in with a TetR repression strength of 0.199.

TCCCTGTAAGTTGATGAGA returned a TetR repression strength of 0.236.

Regarding TCCCTCTCAGTTCGTGAGA, the TetR repression strength turned out to be 0.181.

TCCCTATTAGTGAGTGAGA gave a TetR repression strength of 0.762.

For the sequence TCCCTGGGAGTGTGTGAGA, the TetR repression strength was determined as 0.182.

In turn, TCCCGTTGAGTTTCTGAGA registered a TetR repression strength of 0.744.

In turn, TCCCCTTGAGTTGAGGAGA returned a TetR repression strength of 0.707.

TCCCTCGGAGTCTGAGAGA returned a TetR repression strength of 1.02.

In turn, TCCCTGTCAGTCGGTGAGA returned a TetR repression strength of 0.378.

As to TCCCTAGGAGTTAGGGAGA, the TetR repression strength was 0.979.

In turn, TCCCGGTCAGTGATCGAGA returned a TetR repression strength of 0.684.

With TCCCTATCAGTGATCGAGA, the TetR repression strength is 0.868.

For the sequence TCCCTATCAGTGGCCGAGA, the TetR repression strength turned out to be 0.724.

TCCCTCATAGTATTGGAGA: the TetR repression strength worked out at 0.22.

In the case of TCCCACCGAGTGATCGAGA, the TetR repression strength came out at 0.405.

In turn, TCCCATTCAGTGATCGAGA registered a TetR repression strength of 0.731.

TCCCCTCGAGTGTGTGAGA gave a TetR repression strength of 0.125.

Sequence TCCCGTGGAGTCGTGGAGA showed a TetR repression strength of 0.209.

Take TCCCATCCAGTGCTTGAGA: the TetR repression strength turned out to be 0.267.

TCCCCAAGAGTTATAGAGA registered a TetR repression strength of 0.281.

TCCCTATCAGTGACTGAGA: the TetR repression strength was found to be 0.722.

The sequence TCCCAGCAAGTATGCGAGA showed a TetR repression strength of 0.282.

Sequence TCCCACTTAGTAAGTGAGA yielded a TetR repression strength of 0.141.

Regarding TCCCTGGGAGTTGGGGAGA, the TetR repression strength is 0.211.

Sequence TCCCGTAAAGTGTTAGAGA had a TetR repression strength of 0.696.

Take TCCCGGGCAGTGATAGAGA: the TetR repression strength amounted to 0.571.

In the case of TCCCTTGTAGTTGAAGAGA, the TetR repression strength amounted to 0.148.

Sequence TCCCGTAGAGTGTACGAGA displayed a TetR repression strength of 0.175.

The sequence TCCCGTCGAGTGAAGGAGA gave a TetR repression strength of 0.311.

On to TCCCGGGAAGTAGCTGAGA, for which the TetR repression strength stood at 0.647.

On to TCCCGTTAAGTTGCTGAGA, for which the TetR repression strength was found to be 0.517.

TCCCTGACAGTAGTAGAGA gave a TetR repression strength of 0.541.

TCCCGAGGAGTGTTCGAGA yielded a TetR repression strength of 0.224.

The sequence TCCCTTTGAGTTATCGAGA displayed a TetR repression strength of 0.384.

Turning to TCCCAAGCAGTGACAGAGA, the TetR repression strength stood at 0.432.

In the case of TCCCACGGAGTGTGGGAGA, the TetR repression strength amounted to 0.15.

Take TCCCGCTCAGTTGGGGAGA: the TetR repression strength was 0.186.

TCCCCGACAGTGACTGAGA: the TetR repression strength worked out at 0.207.

As to TCCCTGATAGTTCGAGAGA, the TetR repression strength turned out to be 0.244.

Consider TCCCACTCAGTGAGAGAGA, for which the TetR repression strength turned out to be 0.514.

TCCCGGATAGTACTAGAGA registered a TetR repression strength of 0.291.

In the case of TCCCGATGAGTGCTCGAGA, the TetR repression strength came out at 0.361.

TCCCGATCAGTGACAGAGA gave a TetR repression strength of 0.742.

As for TCCCTAGGAGTGCTGGAGA, the TetR repression strength is 0.382.

TCCCTTGCAGTATGAGAGA: the TetR repression strength stood at 0.157.

The sequence TCCCCAAAAGTGGGGGAGA returned a TetR repression strength of 0.196.

TCCCCACGAGTAGTCGAGA registered a TetR repression strength of 0.

TCCCACGCAGTAGGTGAGA had a TetR repression strength of 0.138.
